Source: PubChem BioAssay (NCATS)
Where “and” joins values, the source holds several entries; their conditions need not be identical. Equal values may be shown once. Records with an inconclusive call do not appear. Calls of active or inactive are those of the source. The call rests on the fitted dose curve; in most records, active means well fitted cell-killing curve with a large enough effect; inconclusive means small, poorly fitted or top-dose-only effect, or effect the other way; inactive means no such curve, though single readings can be large or run the other way.

Experiment: Viability qHTS for spleen associated tyrosine kinase inhibitor (SYKi) drug resistant MV4-11 cells (AID 1963824); further: nearly all actives have a fitted effect of over 35% in size
Details: SYKi-resistant MV4-11 viability, CellTiter-Glo, 72 h; series mostly up to 45 µM; viability, % of control: at the top concentration
Summary of the method: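 CellTiter-Glo luminescence, read 10 min after reagent addition, reports viability after a 72 hr compound exposure. Cells are an MV4-11 line made resistant to SYK inhibition, seeded at 500 per well onto compound-containing plates.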
Potency means the concentration at half of the fitted maximal effect.

| Structure (SMILES) | viability, % of control | Potency |
| --- | --- | --- |
| COc1ccc(OC(=O)N(CC(=O)O)Cc2ccc(OCCc3nc(-c4ccccc4)oc3C)cc2)cc1 | 58.9% (inactive) | – |
| Cc1cnc(-c2ccccc2C(C)C)nc1NCc1ccc(-n2ccnn2)cc1 | – | 16.4 µM (active) and 14.8 µM (active) |
| C=C1C(O[C@@H]2O[C@H](CO)[C@@H](O)[C@H](O)[C@@H]2O)CC2C(C)(C)C(O)CCC2(C)C1CC/C(C)=C\CO (some centres not stated) | 86.7% [at 17.3 µM] (inactive) | – |
| Cc1nc(C)c(CN2CCN(C(c3ccc(F)cc3)c3ccc(F)cc3)CC2)nc1C | – | 14.8 µM (active) |
| Nc1nc2cc(-c3ccc4ncc(C(=O)N5CCOCC5)n4c3)ccc2o1 | – | 10.5 µM (active) |
| COc1cc(N2CCN(C)CC2)ccc1Nc1ncc2c(n1)N(C)c1ccccc1C(=O)N2 | – | 13.2 µM (active) |
| COc1ccc2nc3ccc(OC)cc3c(SCCCN)c2c1 | – | 2.31 µM (active) |
| COc1cccc2c1CCC[C@H]2CN(C)CCc1ccc2ccoc2c1 | – | 23.1 µM (active) |
| CC(C)C1=CC2=CCC3[C@](C)(CCC[C@@]3(C)C(=O)O)C2CC1O (some centres not stated) | 89.1% (inactive) | – |
| Cc1ccccc1CN1C2=NCCN2C(=O)C2=C1CCN(Cc1ccccc1)C2 | – | 9.2 µM (active) |
| CCCCCCCCCCCCCC#CC(=O)[C@@H]1COC(C)(C)N1C(=O)OC(C)(C)C | 69.9% (inactive) | – |
| COc1ccc(CN2CCN(C(=O)CCNC(=O)c3ccc(C(C)(C)C)cc3)CC2)cc1 | – | 9.2 µM (active) |
